Consider 92 compounds from PubChem BioAssay AID422 (Emory University Molecular Libraries Screening Center, 2006).

“And” between values parts separate entries of the source, which are not always exact repeats. Equal entries are not always repeated. About 310 (0.19%) of roughly 160,000 compounds were called active. No stated cut-off is given here; in the data, active means inhibition above about 30%; inactive means the rest. The list comes from a sample in which actives are over-represented; it also holds similar structures and randomly drawn compounds. Some compounds were tested as several samples or in several runs, with calls that do not always agree.

In this experiment the target is 14-3-3 protein gamma (Homo sapiens) (UniProt P61981). Kind of experiment: 14-3-3 gamma/Raf peptide interaction modulators – biochemical, fluorescence polarization, primary screen (AID 422).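 Further: 0% = protein plus tracer without compound and 100% = blank with tracer alone.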 To be noted: FP, 14-3-3gamma / TMR-pS259-Raf peptide binding; at 40 µM; stronger effect = higher value.
Chain of 14-3-3 protein gamma (Homo sapiens) (P61981 whole entry, looked up): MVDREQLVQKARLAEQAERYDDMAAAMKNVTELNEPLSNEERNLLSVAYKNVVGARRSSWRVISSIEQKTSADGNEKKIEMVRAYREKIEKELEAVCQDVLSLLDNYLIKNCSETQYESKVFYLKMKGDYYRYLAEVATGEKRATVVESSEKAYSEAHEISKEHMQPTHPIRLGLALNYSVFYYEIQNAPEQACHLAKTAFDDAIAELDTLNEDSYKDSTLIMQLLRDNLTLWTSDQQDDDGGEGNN
As to `CCN1C(=O)c2cccc3c(N)ccc1c23`, the inhibition (usually the drop in the measured response relative to a control, in per cent) is 5.38% (inactive).
For `O=C(CN1CCCN(S(=O)(=O)c2ccc(Br)cc2)CC1)Nc1ccccc1F`, the inhibition was -7.48% (inactive).
As for `Cc1ccc2c(=O)c(CN3CCOCC3)c(C)[nH]c2c1C`, the inhibition is -4.4% (inactive).
With `Cc1ccc2nc(-c3cc(NC(=O)c4cc(Cl)ccc4[N+](=O)[O-])ccc3Cl)oc2c1` the figure was -15.8% (inactive); with `O=C(CSc1nc2ccccc2[nH]1)c1cccs1`, -10.8% (inactive) and -0.41% (inactive); with `Cc1ccccc1CN1CCN(CC(=O)NCc2ccccn2)C1=O`, 45.7% (active) and 3.37% (inactive).
In the case of `CCNc1cc(Nc2ccccc2)c2c3c(onc13)-c1ccccc1C2=O`, the inhibition was -69.4% (inactive).
For the compound `COc1ccc(N2C(=O)CCC(C(=O)Nc3ccc(Br)cc3C)C2c2ccc(OC)c(OC)c2)cc1` (configuration not stated), the inhibition was -9.11% (inactive).
Consider `CN(C)/C=C1/C(=O)Nc2ccccc21`, for which the inhibition was -2.07% (inactive).
In the case of `CCCCNC(=O)c1c[nH]c2ccc(S(=O)(=O)Nc3cccc(OC)c3)cc2c1=O`, the inhibition is -22.6% (inactive).
As for `COc1ccc(-c2nc(CS(=O)CC(=O)NCc3ccccn3)c(C)o2)cc1` (configuration not stated), the inhibition is 99.2% (active).
Consider `COc1ccc(NC(=O)c2cc([N+](=O)[O-])ccc2Cl)cc1OC`, for which the inhibition was -12.3% (inactive).
Consider `CCOc1ccccc1C(=O)Nc1ccc(I)cc1C`, for which the inhibition is -132% (inactive).
As to `C=C(C)Cn1c(-c2ccc(N(C)C)cc2)nc2ccccc21`, the inhibition is -2.28% (inactive).
Take `CCOC(=O)c1cc2c(=O)n3ccccc3nc2n(CCCOC)c1=NC(=O)c1cccc(Br)c1`: the inhibition is 0.86% (inactive).
Regarding `CC1CCN(S(=O)(=O)c2ccc3ncn(CC(=O)N4CCN(Cc5ccccc5)CC4)c(=O)c3c2)CC1`, the inhibition is 1.95% (inactive).
In the case of `O=C(Nc1ccc(-c2nnc(-c3ccccc3)o2)cc1)C1CCCO1` (configuration not stated), the inhibition is 5.13% (inactive).
For the compound `COC(=O)C1=C(C)N=C2SC(C)C(=O)N2C1c1ccc(C)cc1` (configuration not stated), the inhibition is -10.9% (inactive).
`O=C1NCCCC1C(=O)NC1CCCCC1` (configuration not stated): the inhibition was -10.1% (inactive).
Then `O=C(NCCN1CCCC1)C1CCC(CNS(=O)(=O)c2ccc(Cl)cc2)CC1` (configuration not stated), with 1.41% (inactive).
With `COc1ccc(C)cc1NC(=O)C1(S(=O)(=O)c2ccc(Cl)cc2)CC1`, the inhibition is -7.62% (inactive).
Consider `CC(=O)Oc1ccccc1C(=O)NCCc1ccccc1`, for which the inhibition was 3.04% (inactive).
Consider `Clc1ccc2nc(-c3ccsc3)c(NC3CCCCC3)n2c1`, for which the inhibition was 1.17% (inactive).
`CC(C)CN(CC(C)C)S(=O)(=O)c1ccc(Br)cc1`: the inhibition is -5.87% (inactive).
As to `CCC(=O)N1CCc2cc(S(=O)(=O)CCC(=O)N3CCN(c4cccc(OC)c4)CC3)ccc21`, the inhibition was 3.36% (inactive).
As for `Cc1c(Cl)c(C)c([N+](=O)[O-])c(O)c1C=Nc1ccc(Br)cc1C(=O)O`, the inhibition was 46.9% (active).
Regarding `COc1ccc(-n2ncc3c(N4CCc5ccccc54)ncnc32)cc1`, the inhibition was -7.74% (inactive).
For `O=C(NC1CCCCNC1=O)c1ccc(N2CC3CC(C2)c2cccc(=O)n2C3)c(NC(=O)c2ccccc2Br)c1` (configuration not stated), the inhibition was -4.63% (inactive).
Turning to `COc1ccc(CNCC2OCCc3ccccc32)cc1OC` (configuration not stated), the inhibition was -5.29% (inactive).
Then `O=C(Nc1nccs1)c1cc2cc(Cl)ccc2oc1=Nc1ccc(Br)cc1`, with -1.07% (inactive); and `C=CCSc1nc2ccccc2[nH]1`, with 50.5% (active) and -1.38% (inactive); and `O=C(NCCc1ccccc1)C1Cc2ccccc2CN1S(=O)(=O)c1cccs1` (configuration not stated), with -6.94% (inactive).
As to `CC(C)c1ccc(NC(=O)c2ccc(F)c(S(=O)(=O)NCc3ccccc3Cl)c2)cc1`, the inhibition is -7.39% (inactive).
With `COc1cc(C2Nc3ccccc3NC3=C2C(=O)CC(c2ccccc2Cl)C3)cc(Cl)c1O` (configuration not stated) the figure was -12.8% (inactive); with `COc1cc2ccccc2cc1C(=O)Nc1nc(-c2c(OC)ccc3ccccc23)cs1`, -0.5% (inactive).
With `O=C(CC1Sc2ccccc2NC1=O)NCCCSC1CCCCC1` (configuration not stated) the figure was 5.8% (inactive); with `COc1ccc(C2C=C(c3ccc(OC(F)F)cc3)Nc3ncnn32)cc1` (configuration not stated), 4.5% (inactive); with `O=C(NCCCN1CCCC1)c1ccc(N2CCCC2=O)cc1`, 2.82% (inactive).
Regarding `CC(=O)C1=NN(c2ccccc2)C(c2c[nH]c3ccccc23)N1c1ccc(N2CCOCC2)c(Cl)c1` (configuration not stated), the inhibition was -3.29% (inactive).
Take `O=C(Cc1ccc(Cl)cc1)Nc1cccc(-c2nc3ccccc3o2)c1`: the inhibition is -129% (inactive).
On to `O=C(OC(c1ccccc1)c1nccc2ccccc12)c1ccc([N+](=O)[O-])cc1` (configuration not stated), for which the inhibition was -10% (inactive).
In the case of `CN(Cc1ccccc1)S(=O)(=O)c1ccc2c(c1)CCN2C(=O)C1CCC1`, the inhibition is -4.53% (inactive).
Take `Nc1ccc2c3c(cccc13)C(=O)NC2=O`: the inhibition is 14.8% (inactive).
Then `COc1ccc(CCNC(=O)c2cc(Cl)ccc2OC)cc1`, with -6.62% (inactive).
In the case of `Cc1ccc(C2OC3(C(=O)c4ccccc4C3=O)C3C(=O)N(c4ccc(Br)cc4)C(=O)C23)cc1` (configuration not stated), the inhibition is -39.8% (inactive).
In the case of `CCCCN(CC)C(=O)C1c2cc(OC)c(OC)cc2C(=O)N(C)C1c1ccccc1F` (configuration not stated), the inhibition is -7.13% (inactive).
`CN1C(=O)NC(c2cccc(Cl)c2)C2=C1CCCC2=O` (configuration not stated): the inhibition was 2.47% (inactive).
On to `CC(=O)OCC#CCSc1nc2ccccc2o1`, for which the inhibition is -1.9% (inactive).
In the case of `CCOc1ccc(N=Cc2c(O)c(C(=O)Nc3ccccc3C)cc3ccccc23)cc1`, the inhibition is 79.8% (active).
For `O=C(Nc1ccccc1O)c1ccco1`, the inhibition was -6.85% (inactive).
Turning to `COc1ccc(C2=NN(c3ccccc3)C(c3ccc(F)cc3)C2)cc1` (configuration not stated), the inhibition is -10.6% (inactive).
For the compound `CCC(C)(C(=O)NC1CCCCC1)N(C(=O)CC1NC(=O)NC1=O)c1ccccc1` (configuration not stated), the inhibition is -2.16% (inactive).
Consider `Cn1c(SCc2ccccc2Br)nnc1-c1ccc([N+](=O)[O-])cc1`, for which the inhibition was -3.43% (inactive).
Turning to `COc1cccc(-c2nn(C)c3sc(C(=O)NCCCOC(C)C)cc23)c1`, the inhibition is -12.3% (inactive).
On to `COC(=O)c1ccc2c(c1N)C(=O)c1ccccc1C2=O`, for which the inhibition is -200% (inactive).
Regarding `CCCCCn1c(=O)[nH]c2cc(C(=O)NC(C)C)ccc2c1=O`, the inhibition is -3.1% (inactive).
Regarding `CC1CCN(CCCNC(=O)C2CC(=O)N(C3CCCCCCC3)C2)CC1` (configuration not stated), the inhibition was 3.07% (inactive).
For the compound `COC(=O)c1ccc(NC(=O)c2ccco2)cc1`, the inhibition was -6.08% (inactive).
With `COc1ccc(C2Nc3ccccc3NC3=C2C(=O)CC(c2cccc([N+](=O)[O-])c2)C3)cc1` (configuration not stated) the figure was 0.48% (inactive).
For the compound `Cc1cc2c3c(ccc(N)c3n1)C(=O)c1ccccc1-2`, the inhibition is 127% (active).
In the case of `Cc1[nH]c2ccccc2c1C=Nc1ccc(O)cc1`, the inhibition was 121% (active).
With `O=c1oc2ccc(Cl)cc2cc1-c1cn2cc(Cl)cc(Cl)c2n1`, the inhibition is -12.1% (inactive).
As to `COc1cc(N=Cc2c(O)[nH]c3ccccc23)cc(OC)c1OC`, the inhibition is 1.7% (inactive).
With `CC(NC(=O)C(Cc1ccc([N+](=O)[O-])cc1)N1C(=O)c2ccccc2C1=O)c1ccc(CCBr)cc1` (configuration not stated), the inhibition was -10.4% (inactive).
With `Cc1cc(N2CCOCC2)nc2ccc(NC(=O)c3ccc(F)cc3)cc12`, the inhibition was -5.58% (inactive).
Then `COc1ccc([N+](=O)[O-])cc1NC(=O)c1c([N+](=O)[O-])cnn1C`, with -2.94% (inactive); and `CSc1nnc2c(n1)OC(c1ccccc1Cl)Nc1ccccc1-2` (configuration not stated), with 31.9% (active); and `c1ccc2[nH]c(-c3nc4ccccc4[nH]3)nc2c1`, with -4.13% (inactive).
On to `CSc1cccc(NC(=O)C2c3ccccc3C(=O)N3CCc4ccccc4C23)c1` (configuration not stated), for which the inhibition was -1.47% (inactive).
On to `Cc1ccc(CNC(=O)CN2CCN(Cc3ccc(Cl)cc3)C2=O)cc1`, for which the inhibition is -3.75% (inactive).
With `CSc1nnc2c(n1)OC(c1ccc3c(c1)OCO3)Nc1ccccc1-2` (configuration not stated), the inhibition was 6.07% (inactive).
Regarding `CN(C)c1ccc(Nc2cc(N3CCCC3)c3noc4c3c2C(=O)c2ccccc2-4)cc1`, the inhibition was -88.4% (inactive).
`CCCCCc1ccc(S(=O)(=O)Nc2cnc3ccccc3c2)cc1`: the inhibition is 0.52% (inactive).
On to `CC(C)(C)c1ccc(C2SCC(=O)N2c2ccccc2F)cc1` (configuration not stated), for which the inhibition is -3.17% (inactive).
Turning to `Cc1ccc(-c2csc(Nc3ccccc3)n2)c(C)c1`, the inhibition is -4.17% (inactive).
Then `Cc1ccccc1N1C(=O)C2C3C=CC(C4CC34)C2C1=O` (configuration not stated), with 8.35% (inactive); and `O=C1NC2=C(C(=O)c3ccccc32)C(c2ccccc2)S1` (configuration not stated), with 3.21% (inactive).
With `CCCCOC(=O)c1cc(-c2ccccc2)nc2ccc(Br)cc12`, the inhibition was 2.65% (inactive).
In the case of `O=C(Nc1ccc(-c2nnc(-c3ccccc3)o2)cc1)c1ccc(Br)o1`, the inhibition was 116% (active).
On to `CCOc1ccc(S(=O)(=O)N2CCC(C)CC2)c2ccccc12`, for which the inhibition was -10.1% (inactive).
With `O=C(OCCN1C(=O)c2ccccc2C1=O)c1ccc([N+](=O)[O-])cc1`, the inhibition is 5.13% (inactive).
In the case of `CC1=C(C(=O)OCC2CCCO2)C(c2ccccc2Cl)C2=C(CCCC2=O)N1` (configuration not stated), the inhibition is -2.91% (inactive).
As to `CCN1C(=O)c2cccc3c(S(=O)(=O)NC4CC(C)(C)NC(C)(C)C4)ccc1c23`, the inhibition is -11.1% (inactive).
With `CC(C)CCOC(=O)c1c2c(n3ccccc13)C(=O)c1ccccc1C2=O`, the inhibition was 34.6% (active).
For `COc1ccc(-c2nc(CS(=O)CC(=O)NCc3cccnc3)c(C)o2)cc1OC` (configuration not stated), the inhibition is -5.12% (inactive).
`O=C(C1CCC(Cn2c(=O)[nH]c3ccccc3c2=O)CC1)N1CCN(Cc2ccccc2)CC1` (configuration not stated): the inhibition was -3.1% (inactive).
Take `COc1cc2c(=O)n(CC3CCCO3)c(=O)n(CC(=O)c3ccc(Br)cc3)c2cc1OC` (configuration not stated): the inhibition was -0.78% (inactive).
Take `Cc1cc(OCC(=O)Nc2sc3c(c2C(N)=O)CCCC3)ccc1[N+](=O)[O-]`: the inhibition was -9.64% (inactive).
Then `Cc1c(Cl)cccc1N1C(=O)C2C3c4ccccc4C(c4ccccc43)C2C1=O` (configuration not stated), with 1.55% (inactive).
`Cc1ccc(NC(=O)c2cccc(Oc3ccc(C#N)cc3)c2)cc1`: the inhibition was -12% (inactive).
In the case of `O=C(Nc1nc(-c2cccs2)cs1)c1ccc(S(=O)(=O)N2CCc3ccccc3C2)cc1`, the inhibition is -43.5% (inactive).
Take `O=C(Nc1cccc2cccnc12)c1cccc(N2C(=O)CCC2=O)c1`: the inhibition was 2.56% (inactive).
